In PubChem BioAssay (Tox21):
Records with an inconclusive call do not appear. Active and inactive are the calls of the source. Unless noted, calls follow the shape of the dose curve; as a rule, active = well fitted curve in the direction sought with a large enough effect in the repeat runs; inconclusive = weak or mixed curves; inactive = no such curve, though single readings can be large; an effect the other way counts as inactive or inconclusive.

Tests used:
[1] = qHTS assay to identify small molecule agonists of the sonic hedgehog signaling (Shh) pathway - cell viability counter screen (AID 1259366); also: nearly all actives have a fitted effect of over 50% in size
Procedure, shortened: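 Cytotoxicity counter screen: CellTiter-Fluor reagent added after 23 h compound exposure, then 1 h at 37C and fluorescence read. Cells were 3T3 Gli1-Luc, seeded 2,000 per well and dosed 4 h post-plating.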

[2] = qHTS assay to identify small molecule antagonists of the sonic hedgehog signaling (Shh) pathway - cell viability counter screen (AID 1259367); also: nearly all actives have a fitted effect of over 55% in size
Procedure, shortened: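 NIH/3T3-derived Gli1-Luc reporter cells, 2,000/well, plated 4 hr before compound addition, then stimulated with conditioned medium for 24 hr at 37C. Viability measured in the same wells by CellTiter-Fluor fluorescence, reagent added at 23 hr for 1 hr.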

[3] = qHTS assay to identify small molecule agonists of the sonic hedgehog signaling (Shh) pathway (AID 1259368; calls by dose curve;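 also: NIH/3T3-derived 3T3Gli1-Luc cells carrying a stable Gli1-driven firefly luciferase reporter; series mostly up to about 92 µM; nearly all actives have a fitted effect of over 15% in size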)
Procedure, shortened: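 3T3Gli1-Luc (NIH/3T3 clone, stable Gli1-Luc); 4 hr pre-incubation, then cpd in DMSO 24 hr, 37 C/5% CO2; luciferase reagent 30 min RT; luminescence.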

[4] = qHTS assay to identify small molecule antagonists of the sonic hedgehog signaling (Shh) pathway (AID 1259369; calls by dose curve; also: nearly all actives have a fitted effect of over 45% in size)
Procedure, shortened: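 3T3Gli1-Luc, conditioned-medium-stimulated, 24hr cpd, 37C/5% CO2; Gli1-driven firefly Luc luminescence after 30min RT with luciferase reagent. Cells plated 4hr before cpd.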

[5] = molecular target: Estrogen receptor beta (Homo sapiens) (UniProt Q92731); assay: qHTS assay to identify small molecule agonists of the estrogen receptor beta (ER-beta) signaling pathway (AID 1259377; active = well fitted activation curve with a large enough effect in the signal ratio in the repeat runs, not every such curve was filed as active; the % refers to the signal ratio)
Chain of Estrogen receptor beta (Homo sapiens) (Q92731 whole entry, looked up): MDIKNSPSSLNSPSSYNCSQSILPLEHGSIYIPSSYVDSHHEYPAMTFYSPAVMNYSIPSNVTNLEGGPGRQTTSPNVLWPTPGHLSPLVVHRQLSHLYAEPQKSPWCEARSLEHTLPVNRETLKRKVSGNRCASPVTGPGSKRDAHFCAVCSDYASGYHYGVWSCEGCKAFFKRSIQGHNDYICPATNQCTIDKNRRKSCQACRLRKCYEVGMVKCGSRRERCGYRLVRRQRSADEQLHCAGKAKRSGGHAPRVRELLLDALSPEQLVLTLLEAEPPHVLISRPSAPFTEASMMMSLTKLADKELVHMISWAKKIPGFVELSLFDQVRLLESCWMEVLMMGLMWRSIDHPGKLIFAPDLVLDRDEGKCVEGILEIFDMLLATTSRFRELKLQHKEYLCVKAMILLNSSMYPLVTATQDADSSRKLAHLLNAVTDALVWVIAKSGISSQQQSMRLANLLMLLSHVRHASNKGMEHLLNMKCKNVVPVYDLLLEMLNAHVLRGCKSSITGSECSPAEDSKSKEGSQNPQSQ
Procedure, shortened: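 Ratiometric beta-lactamase FRET read-out came after 2 h substrate loading at room temperature. It followed 16 h compound treatment at 37C of GripTite HEK293T cells carrying a UAS-bla reporter, plated in 2% charcoal-stripped FBS medium.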

[6] = molecular target: Estrogen receptor beta (Homo sapiens) (UniProt Q92731); assay: qHTS assay to identify small molecule antagonists of the estrogen receptor beta (ER-beta) signaling pathway (AID 1259378; active = well fitted inhibition curve with a large enough effect in the signal ratio in the repeat runs, not every such curve was filed as active; the % refers to the signal ratio)
Procedure, shortened: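 ER-beta-UAS-bla HEK293T cells in 2% charcoal-stripped FBS medium treated with compound plus 1nM final 17-beta-estradiol for 16 hr at 37C. Beta-lactamase reporter read by FRET substrate fluorescence after 2 hours at room temperature.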

[7] = qHTS assay to identify small molecule agonists of the androgen receptor (AR) signaling pathway in the presence of an antagonist - cell viability counter screen (AID 1259379);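 also: MDA-kb2 human breast cancer cells carrying an MMTV luciferase reporter; series mostly up to about 92 µM; nearly all actives have a fitted effect of over 25% in size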
Procedure, shortened: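 Cells: MDA-kb2 (MMTV-luc, AR and GR elements), 3,000/well, 5 hr settle. Added: nilutamide 3.0uM final, then compounds (15 conc.). Incubation: 16 hr, 37C, no CO2. Read-out: CellTiter-Fluor, 1 hr, fluorescence.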

[8] = qHTS assay to identify small molecule agonists of the estrogen receptor beta (ER-beta) signaling pathway - cell viability counter screen (AID 1259380); also: nearly all actives have a fitted effect of over 30% in size
Procedure, shortened: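 HEK293T ER-beta-UAS-bla; 2% CS-FBS; 6 hr pre-plate, 16 hr cpd at 37C/5% CO2; LiveBLAzer read first, then CellTiter-Glo 30 min RT, luminescence.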

[9] = qHTS assay to identify small molecule antagonists of the estrogen receptor beta (ER-beta) signaling pathway - cell viability counter screen (AID 1259382); also: series mostly up to about 92 µM; nearly all actives have a fitted effect of over 55% in size
Procedure, shortened: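 Cells: ER-beta-UAS-bla HEK293T, 2,000/well, 2% CS-FBS, 6 hr settle. Cpd + E2 (1nM final), 16 hr, 37C/5% CO2. Bla FRET substrate 2 hr RT, then CellTiter-Glo 30 min RT, luminescence.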

[10] = molecular target: Androgen receptor (Homo sapiens) (UniProt P10275); assay: qHTS assay to identify small molecule agonists of the androgen receptor (AR) signaling pathway in the presence of an antagonist (AID 1259381; calls by dose curve; also: nearly all actives have a fitted effect of over 15% in size)
Chain of Androgen receptor (Homo sapiens) (P10275 whole entry, looked up): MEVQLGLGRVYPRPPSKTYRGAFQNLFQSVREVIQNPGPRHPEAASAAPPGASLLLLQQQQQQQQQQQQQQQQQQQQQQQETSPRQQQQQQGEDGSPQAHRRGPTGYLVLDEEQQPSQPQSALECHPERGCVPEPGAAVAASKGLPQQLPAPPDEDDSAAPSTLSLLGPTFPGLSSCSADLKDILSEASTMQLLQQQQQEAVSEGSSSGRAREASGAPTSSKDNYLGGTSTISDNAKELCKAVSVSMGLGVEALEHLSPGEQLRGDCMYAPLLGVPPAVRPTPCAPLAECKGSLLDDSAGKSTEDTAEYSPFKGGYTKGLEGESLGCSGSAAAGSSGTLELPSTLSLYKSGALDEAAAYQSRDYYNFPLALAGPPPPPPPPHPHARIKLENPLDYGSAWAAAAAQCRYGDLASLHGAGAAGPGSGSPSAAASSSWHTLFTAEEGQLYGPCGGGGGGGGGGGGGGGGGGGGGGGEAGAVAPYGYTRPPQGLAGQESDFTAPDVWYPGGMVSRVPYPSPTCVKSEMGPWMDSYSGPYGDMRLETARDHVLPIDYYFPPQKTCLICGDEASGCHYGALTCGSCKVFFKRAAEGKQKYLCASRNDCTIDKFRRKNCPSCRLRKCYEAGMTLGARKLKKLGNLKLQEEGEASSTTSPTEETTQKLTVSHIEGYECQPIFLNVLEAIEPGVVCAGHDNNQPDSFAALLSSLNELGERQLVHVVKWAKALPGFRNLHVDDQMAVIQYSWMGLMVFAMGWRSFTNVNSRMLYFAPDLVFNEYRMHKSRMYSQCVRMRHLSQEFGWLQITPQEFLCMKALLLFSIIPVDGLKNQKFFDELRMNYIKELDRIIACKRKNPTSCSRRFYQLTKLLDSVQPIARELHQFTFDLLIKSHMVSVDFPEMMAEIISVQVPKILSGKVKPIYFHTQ
Procedure, shortened: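 MDA-kb2 cells, 3,000/well, rested 5hr at 37C/0% CO2 → nilutamide 3.0uM final or buffer → compounds, 15 conc. → 16hr at 37C → ONE-Glo, 30min RT → luminescence.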
% is scaled to controls: 0 for no effect and ±100 for the full control effect.

Cc1cc(N)no1
inactive: outcome [1] | outcome [2] | outcome [3] | Potency [4] | Potency [5] | outcome [6] | outcome [7] | Potency [8]

CN1C(CCl)Nc2cc(Cl)c(S(N)(=O)=O)cc2S1(=O)=O (centres undefined)
inactive: outcome [1] | outcome [2] | outcome [3] | Potency [4] | Potency [5] | outcome [6] | outcome [7] | Potency [8]

CC(C)OCCO
inactive: outcome [1] | outcome [2] | outcome [3] | Potency [4] | Potency [5] | outcome [6] | outcome [7] | Potency [8] | outcome [9]

COC(=O)c1cc(Cl)c(NC(C)=O)cc1OC
inactive: outcome [1] | outcome [2] | outcome [3] | Potency [4] | Potency [5] | outcome [6] | outcome [7] | Potency [8] | outcome [10] | outcome [9]

COc1ccccc1N1CCN(CC(O)COc2cc(OC)c(OC)c(OC)c2)CC1 (centres undefined)
inactive: outcome [1] | outcome [2] | outcome [3] | Potency [4] | Potency [5] | outcome [6] | outcome [7] | Potency [8]

Cc1ccc(NC(N)=O)cc1
inactive: outcome [1] | outcome [2] | outcome [3] | Potency [4] | Potency [5] | outcome [6] | outcome [7] | Potency [8] | outcome [9]

CN(C)c1cc(NC(=O)CNC(C)(C)C)c(O)c2c1C[C@H]1C[C@H]3[C@H](N(C)C)C(=O)C(C(N)=O)=C(O)[C@@]3(O)C(=O)C1=C2O
inactive: outcome [1] | outcome [2] | outcome [3] | Potency [4] | Potency [5] | outcome [6] | outcome [7] | Potency [8] | outcome [10] | outcome [9]

O=c1[nH]c(=O)c2cn[nH]c2[nH]1
inactive: outcome [1] | outcome [2] | outcome [3] | Potency [4] | Potency [5] | outcome [6] | outcome [7] | Potency [8] | outcome [9]

C=CC(=O)OCC[N+](C)(C)C
inactive: outcome [1] | outcome [2] | outcome [3] | Potency [4] | Potency [5] | outcome [6] | outcome [7] | Potency [8] | outcome [9]

C=CCCCCCCCCCCCCCC
inactive: viability change, negative = cytotoxic [1] -2.14% [at 19 µM] | viability change, negative = cytotoxic [2] -0.0329% [at 19 µM] | activity change [3] -0.591% [at 18.9 µM] | activity change, negative = inhibition [4] 8.65% [at 19 µM] | activation [5] 1.28% [at 19 µM] | activity, negative = inhibition [6] 2.19% [at 19 µM] | activity change, negative = cytotoxicity [7] -2.34% [at 19 µM] | activity change, negative = cytotoxicity [8] 1.12% [at 19 µM] | activity change, negative = cytotoxicity [9] -6.85% [at 19 µM]

COc1cnc(NS(=O)(=O)c2ccc(N)cc2)nc1
inactive: outcome [1] | outcome [2] | outcome [3] | Potency [4] | Potency [5] | outcome [6] | outcome [7] | Potency [8] | outcome [9]

CC(C)C(C)C
inactive: outcome [1] | outcome [2] | outcome [3] | Potency [4] | Potency [5] | outcome [6] | outcome [7] | Potency [8] | outcome [9]

CN(C)c1ccncc1
inactive: outcome [1] | outcome [2] | outcome [3] | Potency [4] | Potency [5] | outcome [6] | outcome [7] | Potency [8] | outcome [9]

C/C=C(\C)C(=O)OC/C=C(\C)CCC=C(C)C
inactive: outcome [1] | outcome [2] | outcome [3] | Potency [4] | Potency [5] | outcome [6] | outcome [7] | Potency [8] | outcome [9]

O=Cc1ccccc1S(=O)(=O)O
inactive: outcome [1] | outcome [2] | outcome [3] | Potency [4] | Potency [5] | outcome [6] | outcome [7] | Potency [8] | outcome [9]

C=CCCCCCCCCOC(C)=O
inactive: outcome [1] | outcome [2] | outcome [3] | Potency [4] | Potency [5] | outcome [6] | outcome [7] | Potency [8] | outcome [9]

CCCCCCCCCCCCCCCC(=O)OC
inactive: viability change, negative = cytotoxic [1] 4.58% [at 19 µM] | viability change, negative = cytotoxic [2] -2.31% [at 19 µM] | activity change [3] 0.811% [at 18.9 µM] | activity change, negative = inhibition [4] 21.4% [at 19 µM] | activation [5] -1.46% [at 19 µM] | activity, negative = inhibition [6] 3.6% [at 19 µM] | activity change, negative = cytotoxicity [7] 0.0056% [at 19 µM] | activity change, negative = cytotoxicity [8] 4.05% [at 19 µM]

CCN(CC)CC(=O)Oc1ccc(NC(C)=O)cc1
inactive: outcome [1] | outcome [2] | outcome [3] | Potency [4] | Potency [5] | outcome [6] | outcome [7] | Potency [8] | outcome [10] | outcome [9]

O=C(O)/C=C(\CC(=O)O)C(=O)O
inactive: outcome [1] | outcome [2] | outcome [3] | Potency [4] | Potency [5] | outcome [6] | outcome [7] | Potency [8] | outcome [9]

O=CN1CCCCC1
inactive: outcome [1] | outcome [2] | outcome [3] | Potency [4] | Potency [5] | outcome [6] | outcome [7] | Potency [8] | outcome [9]

Cc1ccccc1OCC(=O)O
inactive: outcome [1] | outcome [2] | outcome [3] | Potency [4] | Potency [5] | outcome [6] | outcome [7] | Potency [8] | outcome [9]

O=C1CC2(CCCC2)CC(=O)N1CCNCC1COc2ccccc2O1 (centres undefined)
inactive: outcome [1] | outcome [2] | outcome [3] | Potency [4] | Potency [5] | outcome [6] | outcome [7] | Potency [8] | outcome [9]

CCCCN(CCCC)CCCCCCN(CCCC)CCCC
inactive: outcome [1] | outcome [2] | outcome [3] | Potency [4] | Potency [5] | outcome [6] | outcome [7] | Potency [8] | outcome [9]

C[C@@H]1NC(=O)[C@@H](N)CNC(=O)[C@H](C2CCNC(N)=N2)NC(=O)/C(=C/NC(N)=O)NC(=O)[C@H](CNC(=O)C[C@@H](N)CCCN)NC1=O (some centres undefined)
inactive: viability change, negative = cytotoxic [1] -4% [at 0.349 µM] | viability change, negative = cytotoxic [2] 1.74% [at 0.349 µM] | activity change [3] 0.0291% [at 0.349 µM] | activity change, negative = inhibition [4] 22.6% [at 0.349 µM] | activation [5] 1.61% [at 0.348 µM] | activity, negative = inhibition [6] -0.409% [at 0.349 µM] | activity change, negative = cytotoxicity [7] 5.61% [at 0.35 µM] | activity change, negative = cytotoxicity [8] 11.9% [at 0.349 µM]
